Inconclusive results are not listed. Values without a mark were called inactive. Activity calls are given as the source filed them. Calls come from the whole dose curve; as a rule, active = well fitted inhibition curve with a large enough effect in the signal ratio in the repeat runs (not every such curve was filed as active); inconclusive = weak or mixed curves, or effect the other way; inactive = no such curve, though single readings can be large or run the other way; the % refers to the signal ratio.
Target: Estrogen receptor beta (Homo sapiens) (UniProt Q92731)
Test: qHTS assay to identify small molecule antagonists of the estrogen receptor beta (ER-beta) signaling pathway (AID 1259378)
Settings: ER-beta-UAS-bla HEK293T, beta-lactamase FRET ratio, 16 h; series mostly up to 92.4 µM; activity, negative = inhibition: at the top concentration
Excerpt: National Center for Advancing Translational Sciences [NCATS]
NIH Chemical Genomics Center [NCGC]
U.S. Environmental Protection Agency [EPA]
National Institutes of Environmental Health Sciences [NIEHS]
National Toxicology Program [NTP]
U.S. Food and Drug Administration [FDA]
Estrogen receptor (ER), a nuclear hormone receptor, plays an important role in development, metabolic homeostasis and reproduction. Two subtypes of ER, ER-alpha and ER-beta, have similar expression patterns with some uniqueness in both types. Endocrine disrupting chemicals (EDCs) and their interactions with steroid hormone receptors like ER causes disruption of normal endocrine function. To identify the compounds that inhibit ER signaling, an ER-beta-UAS-bla GripTite cell line (Life Technologies, Madison, WI, USA) containing a beta-lactamase reporter gene under the control of an UAS response element was used to screen Tox21 10K compound library.
Tox21 Assay Protocol Summary:
ER-beta-UAS-bla HEK293T cells were dispensed at 2,000 cells/4 uL of assay medium containing 2% charcoal stripped FBS per well into black wall/clear-bottom 1536-well plates using a Multidrop Combi (ThermoFisher Scientific, Waltham, MA) dispenser. After the assay plates were incubated at a 37C and 5% CO2 for 6 hr, 23 nL of compounds dissolved in DMSO, positive controls or DMSO only was transferred to the assay plate by a Pintool station (Kalypsys, San Diego, CA), followed by addition of 1 uL (1nM as final concentration) of 17-beta-estradiol (E2) in assay medium using a BioRAPTR FRD (Flying Reagent Dispenser, Aurora Discovery, San Diego, CA). The plates were incubated at 37C and 5% CO2 for 16 hr. Then 1 uL of LiveBLAzerTM B/G FRET substrate was added using a Flying Reagent Dispenser, the plates were incubated at room temperature for 2 hours, and fluorescence intensity was measured by an Envision plate reader (PerkinElmer, Shelton, CT).
% is set by controls: 0 for no effect and ±100 for the full control effect; potency is the fitted concentration of half-maximal effect.

Sequence of Estrogen receptor beta (Homo sapiens) (Q92731 whole entry, looked up): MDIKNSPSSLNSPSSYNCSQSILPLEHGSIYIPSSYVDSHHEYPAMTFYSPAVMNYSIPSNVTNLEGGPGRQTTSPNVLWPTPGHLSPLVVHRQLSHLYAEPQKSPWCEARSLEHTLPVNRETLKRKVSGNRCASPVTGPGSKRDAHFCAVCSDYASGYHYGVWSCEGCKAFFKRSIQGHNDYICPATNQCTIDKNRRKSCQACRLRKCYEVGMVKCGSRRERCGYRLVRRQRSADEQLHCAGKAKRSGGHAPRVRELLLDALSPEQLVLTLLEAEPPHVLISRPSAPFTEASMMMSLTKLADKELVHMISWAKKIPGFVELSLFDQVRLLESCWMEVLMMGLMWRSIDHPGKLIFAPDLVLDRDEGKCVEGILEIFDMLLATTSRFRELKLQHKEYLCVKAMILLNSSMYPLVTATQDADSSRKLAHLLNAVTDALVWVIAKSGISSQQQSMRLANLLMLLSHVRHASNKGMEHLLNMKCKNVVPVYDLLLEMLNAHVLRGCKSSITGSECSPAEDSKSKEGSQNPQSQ

| SMILES | activity, negative = inhibition | Potency |
| --- | --- | --- |
| COc1ccc(COC=O)cc1 | 11.8% | – |
| CCCCc1ccc2cccc(S(=O)(=O)O)c2c1 | 11% | – |
| CC(C)(C)C(=O)/C=C/c1ccc(Cl)cc1 | -22.9% | – |
| CCC(C(=O)NC(N)=O)c1ccccc1 (stereo not given) | 5.22% | – |
| CCCCCCCCC=O | 2.39% | – |
| CCCCCCCCCCCCCCC | 7.3% | – |
| CCCCCCOC(=O)CC(CC(=O)OCCCCCC)(OC(=O)CCC)C(=O)OCCCCCC | 9.4% | – |
| O=C(CCOCCOCCOCCOCCC(=O)Nc1c(I)cc(I)c(C(=O)O)c1I)Nc1c(I)cc(I)c(C(=O)O)c1I | 1.3% [at 42.5 µM] | – |
| N#CCN(CC#N)CCN(CC#N)CC#N | 19.2% | – |
| O=[N+]([O-])c1ccc(Oc2ccc([N+](=O)[O-])cc2)cc1 | 6.3% | – |
| O=C(O)c1ccc[n+]([O-])c1 | 4.52% [at 42.5 µM] | – |
| CCCCNc1ccccc1 | 0.469% | – |
| C=CCn1c(=O)n([C@@H]2O[C@H](CO)[C@@H](O)[C@H]2O)c2nc(N)[nH]c(=O)c21 | 7.11% [at 42.5 µM] | – |
| OC1OC[C@@H](O)[C@H](O)[C@H]1O (stereo not given in full) | 3.79% | – |
| CC(=O)CCc1ccc(O)cc1 | 13% | – |
| CC(C)(C)OC(=O)N1C[C@@H](F)C[C@H]1C(=O)O | -7.18% | – |
| CC(C)CCCC(C)NCCC(C)C (stereo not given) | 15.6% [at 42.5 µM] | – |
| CC(C)(O)C(=O)c1ccc(OCCO)cc1 | -2.92% | – |
| CC1=CC(=O)CCC1 | 14.8% | – |
| c1cc(CN2CCCCC2)cc(OCCCNc2nc3ccccc3s2)c1 | – | 23.7 µM (active) |

| SMILES | activity, negative = inhibition | Potency |
| --- | --- | --- |
| O=C1OC(=O)c2cc([N+](=O)[O-])ccc21 | 8.17% | – |
| [O-][N+](=Nc1ccccc1)c1ccccc1 | -2.45% | – |
| C[C@H]1O[C@@H](n2cc(F)c(=O)[nH]c2=O)[C@H](O)[C@@H]1O | 9.54% [at 42.5 µM] | – |
| C[N+](C)(C)CC[N+]1(C)Cc2c(Cl)c(Cl)c(Cl)c(Cl)c2C1 | 13.7% [at 42.5 µM] | – |
| CCO[Si](C)(OCC)OCC | 8.99% | – |
| Cc1ccccc1Br | 5.78% | – |
| Nc1nc(F)nc2c1ncn2[C@@H]1O[C@H](CO)[C@@H](O)[C@@H]1O | 17.8% [at 42.5 µM] | – |
| Nc1nc2c(ncn2CCC(CO)CO)c(=O)[nH]1 | 3.4% [at 42.5 µM] | – |
| CCCc1ccc(N)cc1 | -6.6% | – |
| C1=C\CC/C=C\CC/C=C\CC/1 | -0.702% | – |
| CC(C=O)Cc1ccc(C(C)C)cc1 (stereo not given) | -3.6% | – |
| O=C1CC2(CCCC2)CC(=O)N1 | -4.8% [at 42.5 µM] | – |
| CC(C)[N+](C)(C)CC(O)COc1cccc2ccccc12 (stereo not given) | 8.99% [at 42.5 µM] | – |
| CCCCCC[C@@H](CCC)C(=O)O | 3.45% [at 42.5 µM] | – |
| c1ccc(SCCSc2ccccc2)cc1 | 1.03% | – |
| CC(=O)N[C@@H](CCC(N)=O)C(=O)O | 7.28% [at 42.5 µM] | – |
| O=c1[nH]c2ccccc2c(=O)n1CCCl | 18.4% [at 42.5 µM] | – |
| CC12CCC(CC1=O)C2(C)C (stereo not given) | -0.658% | – |
| COCc1ccc(COC)cc1 | 1.87% | – |
| CN(C)N=Nc1ccccc1 | 2.66% | – |

Source: PubChem BioAssay (Tox21)
